Consider 34 molecules from PubChem BioAssay.

Unmarked numbers belong to inactive results. Active and inactive are the calls of the source. Rule as the data show it, unless noted: active = inhibition above about 30%; inactive = the rest.

The target of test [1] is Nuclear receptor coactivator 3 (Homo sapiens) (UniProt Q9Y6Q9). As to the kind of experiment: NCOA3 GAL4-fusion reporter inhibition – cell-based, luminescence, quadruplicate, confirmation (AID 588792;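 active = mean inhibition over 43.08%, the solvent-only control mean plus 3 SD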;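 also: 0% = DMSO treated cells and 100% = gossypol at 36 µM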). Particulars: HEK293 GAL4-SRC3 luciferase reporter, at 3.6 µM, hits give high values.
Test [2] concerns transactivating tegument protein VP16 (Human herpesvirus 1), Gal4-VP16 luciferase reporter. The test is described as follows: repression of VP16-driven luciferase reporter – cell-based, luminescence, high throughput, counter-screen for SRC3 inhibitor project (AID 588794). Particulars: mammalian cells, at 3.6 µM, hits give high values.

Nuclear receptor coactivator 3 (Homo sapiens), sequence (Q9Y6Q9 whole entry, looked up, the tested form may be a part): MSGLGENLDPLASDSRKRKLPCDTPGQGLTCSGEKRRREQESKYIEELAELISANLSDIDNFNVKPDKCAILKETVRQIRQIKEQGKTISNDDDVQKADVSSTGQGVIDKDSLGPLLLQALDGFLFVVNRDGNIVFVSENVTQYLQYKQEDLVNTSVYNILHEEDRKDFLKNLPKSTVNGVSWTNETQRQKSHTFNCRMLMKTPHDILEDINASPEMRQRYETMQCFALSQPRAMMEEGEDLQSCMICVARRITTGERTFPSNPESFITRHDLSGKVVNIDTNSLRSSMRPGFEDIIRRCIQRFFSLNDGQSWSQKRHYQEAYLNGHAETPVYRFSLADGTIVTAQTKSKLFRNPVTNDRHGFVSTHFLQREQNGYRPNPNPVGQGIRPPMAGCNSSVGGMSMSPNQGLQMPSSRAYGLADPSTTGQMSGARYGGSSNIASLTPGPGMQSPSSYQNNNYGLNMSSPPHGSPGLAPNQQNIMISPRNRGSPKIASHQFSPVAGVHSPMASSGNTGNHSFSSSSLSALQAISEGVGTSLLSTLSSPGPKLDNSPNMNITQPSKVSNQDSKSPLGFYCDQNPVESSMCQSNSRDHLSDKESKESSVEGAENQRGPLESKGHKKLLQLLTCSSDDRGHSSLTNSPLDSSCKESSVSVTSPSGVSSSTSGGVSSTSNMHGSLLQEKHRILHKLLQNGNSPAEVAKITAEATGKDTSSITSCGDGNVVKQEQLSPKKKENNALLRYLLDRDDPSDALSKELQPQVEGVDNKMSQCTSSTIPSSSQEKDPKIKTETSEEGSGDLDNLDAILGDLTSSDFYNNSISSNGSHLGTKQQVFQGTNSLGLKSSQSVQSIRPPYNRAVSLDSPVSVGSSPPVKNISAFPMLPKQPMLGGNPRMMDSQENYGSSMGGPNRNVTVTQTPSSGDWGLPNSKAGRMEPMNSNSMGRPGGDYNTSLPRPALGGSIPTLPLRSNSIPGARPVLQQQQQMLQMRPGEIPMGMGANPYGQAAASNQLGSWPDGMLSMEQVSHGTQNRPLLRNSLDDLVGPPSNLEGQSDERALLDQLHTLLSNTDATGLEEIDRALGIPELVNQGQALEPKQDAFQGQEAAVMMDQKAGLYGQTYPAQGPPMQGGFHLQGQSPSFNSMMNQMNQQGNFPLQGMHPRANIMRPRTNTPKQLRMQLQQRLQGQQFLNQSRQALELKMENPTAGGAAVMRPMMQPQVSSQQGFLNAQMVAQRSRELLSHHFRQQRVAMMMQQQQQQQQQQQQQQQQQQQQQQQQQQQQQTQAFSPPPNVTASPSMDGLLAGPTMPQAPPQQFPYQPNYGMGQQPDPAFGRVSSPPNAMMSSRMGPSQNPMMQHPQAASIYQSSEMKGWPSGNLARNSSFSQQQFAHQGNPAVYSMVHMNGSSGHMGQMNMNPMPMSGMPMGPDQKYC

The inhibition is the relative decrease from the control value, in per cent. Consider `N#CCc1c[nH]c2ccc([N+](=O)[O-])cc12`, for which the figures for the inhibition in test [1] and in test [2] were 24% and 20%, respectively.

Take `O=C(NC(=S)NNC(=O)c1ccccc1O)c1ccc(F)cc1`: the inhibition in test [1] was 19%; in test [2] it was 9.84%.

On to `COCC(C)n1c(SCC(=O)NC(=O)Cc2ccccc2)nc2ccccc2c1=O` (stereo not drawn), for which the inhibition in test [1] is 19.1%; in test [2], -4.14%.

For the molecule `O=C(N/N=C/c1ccccc1O)c1ccncc1`, the inhibition in test [1] is 14.8%; in test [2], 13.7%.

For `O=C(c1ccccc1)N1CCN(Cc2c[nH]c3ccccc23)CC1`, the results for the inhibition in test [1] and in test [2] were 8.59% and -3.11%, respectively.

As to `COc1ccc(N2CC(C(=O)N/N=C/c3ccccc3)CC2=O)cc1` (stereo not drawn), the inhibition is 5.28% in test [1] and -0.56% in test [2].

Regarding `CCN(CC)c1ccc(Nc2nc(N3CCOCC3)c3ccccc3n2)cc1`, the inhibition in test [1] was 4.45%; in test [2] it was 20.2%.

`COc1ccc(CNS(=O)(=O)c2ccc3c(c2)N(C(C)=O)CC(C)S3)cc1` (stereo not drawn): the inhibition was 7.83% in test [1] and 11.6% in test [2].

For `O=C(Cc1ccccc1)N/N=C/c1cc(Br)cc(Cl)c1O`, the inhibition was 19.8% in test [1] and 16.4% in test [2].

As to `COc1ccc(C(=O)C2CCCN(Cc3cccn3-c3ccccn3)C2)c(C)c1` (stereo not drawn), the inhibition was 26.1% in test [1] and 9.76% in test [2].

`COc1cc(NC(=O)C2CCN(S(=O)(=O)c3ccc(N4CCCC4=O)cc3)CC2)cc(OC)c1`: the inhibition is 7.83% in test [1] and 5.99% in test [2].

Consider `CCSc1nsc(NC(=O)Nc2cccc(F)c2)n1`, for which the results for the inhibition in test [1] and in test [2] were 13.2% and 15.4%, respectively.

Turning to `COC(=O)c1ccc2c(c1)C(C)(C)C(/C=C/c1ccccc1O)=[N+]2C`, the inhibition in test [1] was 58.6% (active); in test [2], 43.5% (active).

With `O=C(Nc1nc(-c2ccc3c(c2)OCCO3)cs1)c1ccc(S(=O)(=O)N2CCCCC2)cc1`, the inhibition in test [1] was -0.44%; in test [2], 32.6% (active).

Turning to `Cc1ccc(CNC(=O)CCc2ccc(S(=O)(=O)NC3CCCCC3)cc2)cc1`, the inhibition in test [1] is 0.11%; in test [2] it was 0.04%.

`CCCN1C(=O)c2ccccc2NC1c1ccc(Cl)c(Cl)c1` (stereo not drawn): the inhibition in test [1] is 17.8%; in test [2], 22.1%.

Regarding `CCOC(=O)C1=C(C)N[C@@]2(O)c3ccccc3C(=O)[C@@]12O`, the inhibition is 2.93% in test [1] and -4.31% in test [2].

`COc1ccccc1NS(=O)(=O)c1cc(NC(=O)c2ccc(Cl)nc2)ccc1Cl`: the inhibition was 9.43% in test [1] and 30.7% (active) in test [2].

`CC(=O)c1c(C)[nH]c(C(=O)CSc2nc3ccccc3n2C)c1C`: the inhibition in test [1] was 2.74%; in test [2], 11.8%.

In the case of `O=S(=O)(CC(CN1CCCCC1)N1CCCCC1)c1ccc2ccccc2c1` (stereo not drawn), the inhibition in test [1] was 4.5%; in test [2], 6.94%.

Take `CC(C)COc1ccc(C(=O)Nc2sc3c(c2C(=O)O)CC(C)(C)OC3)cc1`: the inhibition in test [1] was 45.4% (active); in test [2], 68.5% (active).

For the molecule `O=C(NCc1cccs1)C1CCCN(C(=O)Nc2ccccc2)C1` (stereo not drawn), the results for the inhibition in test [1] and in test [2] were 17.7% and 31.9% (active), respectively.

As to `CC(C)CN=C(NS(=O)(=O)c1ccccc1)C(Cl)(Cl)Cl`, the inhibition in test [1] was 24.3%; in test [2], 16.1%.

In the case of `O=C(N/N=C/c1cc(Cl)ccc1O)c1cccnc1`, the inhibition in test [1] is 15.7%; in test [2], 41.4% (active).

Turning to `CCCCCCCOC(=O)C[N+](C)(C)CCOC1CC2CCC1(C)C2(C)C` (stereo not drawn), the values for the inhibition in test [1] and in test [2] were -17.6% and 9.62%, respectively.

On to `O=C(CSc1nnc(COc2ccc(Cl)cc2)o1)N1CCOCC1`, for which the inhibition in test [1] was -3.82%; in test [2], -7.96%.

As for `CC[N+](CC)(CC)CCOc1ccc(/C=C/c2ccccc2)cc1`, the figures for the inhibition in test [1] and in test [2] were 3.27% and 5.91%, respectively.

On to `O=C(C[n+]1ccccc1)NNc1ccccc1`, for which the results for the inhibition in test [1] and in test [2] were 33.2% and 47.4% (active), respectively.

Take `COC(=O)c1ccc(S(=O)(=O)NCc2ccc(S(N)(=O)=O)cc2)o1`: the inhibition is -5.84% in test [1] and -6.55% in test [2].

Take `COc1ccc(C(CNC(=O)C(C)(C)Oc2ccc(Cl)cc2)N2CCCCC2)cc1` (stereo not drawn): the inhibition is 11.2% in test [1] and 2.63% in test [2].

For the molecule `Cc1ccc(C(=O)C[n+]2cc(-c3ccccc3)n3c2CCCCC3)cc1`, the inhibition was 6.68% in test [1] and 22.9% in test [2].

With `COCC(C)NS(=O)(=O)c1ccc(C(=O)NC(Cc2ccccc2)c2ccccc2)cc1` (stereo not drawn), the inhibition is 17.7% in test [1] and 0.32% in test [2].

In the case of `COc1ccc(-c2cc(C(=O)NNC(=S)NC(=O)c3c(-c4ccccc4)noc3C)[nH]n2)cc1`, the values for the inhibition in test [1] and in test [2] were 6.16% and -3.86%, respectively.

With `Cc1nnnn1/C(=C\c1ccccc1)C(=O)OCC(=O)Nc1cccc(S(=O)(=O)N(C)C)c1`, the results for the inhibition in test [1] and in test [2] were -9.38% and 13.2%, respectively.
